This excerpt belongs to a sample that is enriched for the strongest signals.
Legend:
Assay in all cases: glycan array binding signal (z-score within array); higher = stronger binding
Conditions in all cases: glycan notation: IUPAC condensed, linker removed; mutation: R120K
[1] = biological target: GlcNAc(b1-2)Man(a1-3)[GlcNAc(b1-2)Man(a1-6)]Man(b1-4)GlcNAc(b1-4)[Fuc(a1-6)]GlcNAc
Procedure, shortened: (§1)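 The Consortium for Functional Glycomics database supplied 3228 glycan arrays, of which those lacking an available protein sequence were dropped. The binding signal, a within-array Z-score, was averaged across arrays of the same protein sequence and across linkers. Negative scores can be read as non-binding.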

[2] = biological target: GlcNAc(b1-2)[GlcNAc(b1-4)]Man(a1-3)[GlcNAc(b1-4)][GlcNAc(b1-2)Man(a1-6)]Man(b1-4)GlcNAc(b1-4)GlcNAc
Procedure, shortened: as §1

[3] = biological target: GlcNAc(b1-2)[GlcNAc(b1-6)]Man(a1-6)[GlcNAc(b1-2)Man(a1-3)]Man(b1-4)GlcNAc(b1-4)GlcNAc
Procedure, shortened: as §1

[4] = biological target: GlcNAc(b1-3)Gal(b1-4)GlcNAc(b1-2)Man(a1-3)[GlcNAc(b1-3)Gal(b1-4)GlcNAc(b1-2)Man(a1-6)]Man(b1-4)GlcNAc(b1-4)[Fuc(a1-6)]GlcNAc
Procedure, shortened: as §1

[5] = biological target: GlcNAc(b1-3)Gal(b1-4)GlcNAc(b1-2)[GlcNAc(b1-3)Gal(b1-4)GlcNAc(b1-6)]Man(a1-6)[GlcNAc(b1-3)Gal(b1-4)GlcNAc(b1-2)Man(a1-3)]Man(b1-4)GlcNAc(b1-4)GlcNAc
Procedure, shortened: as §1

[6] = biological target: GlcNAc(b1-3)Gal(b1-4)GlcNAc(b1-3)GalNAc
Procedure, shortened: as §1

Kdn(a2-3)Gal(b1-4)Glc = biological target: Kdn(a2-3)Gal(b1-4)Glc
Procedure, shortened: as §1

[7] = biological target: Man(a1-2)Man(a1-2)Man(a1-6)[Man(a1-3)]Man
Procedure, shortened: as §1

[8] = biological target: Man(a1-2)Man(a1-6)[Man(a1-3)]Man(a1-6)[Man(a1-2)Man(a1-2)Man(a1-3)]Man
Procedure, shortened: as §1

Neu5Ac(a2-3)Gal = biological target: Neu5Ac(a2-3)Gal
Procedure, shortened: as §1

[9] = biological target: Neu5Ac(a2-3)Gal(b1-3)GalNAc
Procedure, shortened: as §1

[10] = biological target: Neu5Ac(a2-3)Gal(b1-3)GalNAc(b1-4)Gal(b1-4)Glc
Procedure, shortened: as §1

[11] = biological target: Neu5Ac(a2-3)Gal(b1-3)GalNAc(b1-4)[Neu5Ac(a2-8)Neu5Ac(a2-3)]Gal(b1-4)Glc
Procedure, shortened: as §1

[12] = biological target: Neu5Ac(a2-3)Gal(b1-3)GlcNAc(b1-2)Man(a1-3)[Neu5Ac(a2-3)Gal(b1-3)GlcNAc(b1-2)Man(a1-6)]Man(b1-4)GlcNAc(b1-4)GlcNAc
Procedure, shortened: as §1

[13] = biological target: Neu5Ac(a2-3)Gal(b1-3)]Neu5Ac(a2-3)Gal(b1-4)]GlcNAc
Procedure, shortened: as §1

Neu5Ac(a2-3)Gal(b1-4)Glc = biological target: Neu5Ac(a2-3)Gal(b1-4)Glc
Procedure, shortened: as §1

[14] = biological target: Neu5Ac(a2-3)Gal(b1-4)GlcNAc(b1-2)Man(a1-3)[GlcNAc(b1-4)][Neu5Ac(a2-3)Gal(b1-4)GlcNAc(b1-2)Man(a1-6)]Man(b1-4)GlcNAc(b1-4)GlcNAc
Procedure, shortened: as §1

[15] = biological target: Neu5Ac(a2-3)Gal(b1-4)[Fuc(a1-3)]GlcNAc(b1-6)[Gal(b1-3)]GalNAc
Procedure, shortened: as §1

[16] = biological target: Neu5Ac(a2-6)Gal(b1-4)GlcNAc(b1-2)[Neu5Ac(a2-6)Gal(b1-4)GlcNAc(b1-4)]Man(a1-3)[GlcNAc(b1-4)][Neu5Ac(a2-6)Gal(b1-4)GlcNAc(b1-2)[Neu5Ac(a2-6)Gal(b1-4)GlcNAc(b1-6)]Man(a1-6)]Man(b1-4)GlcNAc(b1-4)GlcNAc
Procedure, shortened: as §1

[17] = biological target: Neu5Ac(a2-6)Gal(b1-4)GlcNAc(b1-3)Gal(b1-3)GlcNAc
Procedure, shortened: as §1

[18] = biological target: Neu5Ac(a2-6)GlcNAc(b1-4)GlcNAc
Procedure, shortened: as §1

[19] = biological target: Neu5Ac(a2-8)Neu5Ac(a2-8)Neu5Ac(a2-3)[GalNAc(b1-4)]Gal(b1-4)Glc
Procedure, shortened: as §1

[20] = biological target: Neu5Ac(b2-6)Gal(b1-4)GlcNAc
Procedure, shortened: as §1

[21] = biological target: Neu5Gc(a2-8)Neu5Gc(a2-3)Gal(b1-4)GlcNAc(b1-3)Gal(b1-4)GlcNAc
Procedure, shortened: as §1

[22] = biological target: Neu5Gc(b2-6)Gal(b1-4)GlcNAc
Procedure, shortened: as §1

B1: Siglec-9 (Homo sapiens), Q9Y336 (protein)
chain: MLLLLLPLLWGRERAEGQTSKLLTMQSSVTVQEGLCVHVPCSFSYPSHGWIYPGPVVHGYWFREGANTDQDAPVATNNPARAVWEETRDRFHLLGDPHTKNCTLSIRDARRSDAGRYFFKMEKGSIKWNYKHHRLSVNVTALTHRPNILIPGTLESGCPQNLTCSVPWACEQGTPPMISWIGTSVSPLDPSTTRSSVLTLIPQPQDHGTSLTCQVTFPGASVTTNKTVHLNVSYPPQNLTMTVFQGDGTVSTVLGNGSSLSLPEGQSLRLVCAVDAVDSNPPARLSLSWRGLTLCPSQPSNPGVLELPWVHLRDAAEFTCRAQNPLGSQQVYLNVSLQSKATSGVTQGVVGGAGATALVFLSFCVIFVVVRSCRKKSARPAAGVGDTGIEDANAVRGSASQGPLTEPWAEDSPPDQPPPASARSSVGEGELQYASLSFQMVKPWDSRGQEATDTEYSEIKIHR
glycan array binding signal (z-score) [1]: -0.036 | glycan array binding signal (z-score) [2]: 8.32 | glycan array binding signal (z-score) [3]: -0.232 | glycan array binding signal (z-score) [4]: 0.432 | glycan array binding signal (z-score) [5]: -0.559 | glycan array binding signal (z-score) [6]: 0.35 | glycan array binding signal (z-score) (Kdn(a2-3)Gal(b1-4)Glc): 0.194 | glycan array binding signal (z-score) [7]: 0.213 | glycan array binding signal (z-score) [8]: -0.231 | glycan array binding signal (z-score) (Neu5Ac(a2-3)Gal): -0.145 | glycan array binding signal (z-score) [9]: 4.95 | glycan array binding signal (z-score) [10]: 0.412 | glycan array binding signal (z-score) [11]: 0.069 | glycan array binding signal (z-score) [12]: 3.12 | glycan array binding signal (z-score) [13]: -0.118 | glycan array binding signal (z-score) (Neu5Ac(a2-3)Gal(b1-4)Glc): 4.42 | glycan array binding signal (z-score) [14]: -0.284 | glycan array binding signal (z-score) [15]: -0.345 | glycan array binding signal (z-score) [16]: -0.023 | glycan array binding signal (z-score) [17]: -0.551 | glycan array binding signal (z-score) [18]: -0.275 | glycan array binding signal (z-score) [19]: -0.338 | glycan array binding signal (z-score) [20]: -0.52 | glycan array binding signal (z-score) [21]: -0.414 | glycan array binding signal (z-score) [22]: -0.2

From the supplement of paper PMC8728848
